In PubChem BioAssay AID492948 (National Center for Advancing Translational Sciences (NCATS), 2010):
Results filed as inconclusive are left out. The source made the active and inactive calls. Calls follow the shape of the dose curve; as a rule, active = well fitted activation curve with a large enough effect; inconclusive = small, poorly fitted or top-dose-only effect; inactive = no such curve, though single readings can be large or run the other way.

Assay: qHTS Assay for Agonists of the Relaxin Receptor RXFP1: V1B Hit Validation;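 also: counter-screen in HEK293 cells expressing V1B rather than RXFP1 for selectivity; nearly all actives have a fitted effect of over 65% in size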;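 as to activation: cAMP accumulation with PDE4 inhibitor Ro 20-1724 present during compound exposure; 0% = buffer alone basal and 100% = 29 nM porcine relaxin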
Conditions: HEK293 V1B cells, cAMP TR-FRET, 30 min; series mostly up to 115 µM; activation: at the top concentration
Outline: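 Cells: HEK293, 2000/well. Cpd 30 min, 37C, 5% CO2, + PDE4 inhibitor Ro 20174. Lyse, HTRF cAMP, 30 min RT. Norm: buffer = 0%, porcine relaxin 29 nM = 100%.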
Potency is read from the fitted curve at half-maximal effect.

activation, inactive:
O=C(Nc1ccccc1C(=O)NCc1ccccc1)c1ccco1 -0.271% [at 127 µM]
O=C(Nc1ccccc1C(=O)N1CCN(c2ccccc2)CC1)c1ccco1 -5.2% [at 127 µM]
Cc1ccc(C(=O)Nc2ccccc2C(N)=O)o1 4.86% [at 127 µM]
COc1ccc(S(=O)(=O)Nc2ccccn2)c(C)c1C 5.21% [at 44.9 µM]
CC(=O)C1C(c2ccccc2)c2c(noc2C)CC1(C)O (configuration not stated) -3.38%
O=C(Nc1ccccc1C(=O)N1CCCCC1)c1ccco1 7.89% [at 127 µM]
Cc1cc2nc3ccc(=[N+](C)C)cc-3sc2cc1N -4.25%
O=C(O)CNC(=O)c1ccccc1NC(=O)c1ccco1 -1.05% [at 127 µM]
C=CCNc1ncnc2c1ncn2C1OC(CO)C(O)C1O (configuration not stated) -32.1%
Cc1ccc(CN(C)C(=O)c2ccccc2NC(=O)c2ccccc2)o1 3.11% [at 127 µM]
COc1ccc(/C=C2/SC(=O)N(CCC(=O)Nc3ccc(C)cc3)C2=O)cc1OC -74%
O=C(Nc1ccccc1)c1ccccc1NC(=O)C1CCCCC1 -0.678% [at 127 µM]
C=CCOc1c(Cl)cc(CNc2ccc(N(C)C)cc2)cc1OC -0.719%
NC(=O)c1ccccc1NC(=O)CC12CC3CC(CC(C3)C1)C2 1.11% [at 127 µM]

Potency, active:
CCCC(=O)Nc1ncnc2c1ncn2[C@@H]1O[C@@H]2COP(=O)(O)O[C@H]2[C@H]1OC(=O)CCC 1.38 µM
CCC(Sc1ccc2nnc(-c3cccnc3)n2n1)C(=O)O (configuration not stated) 17.3 µM
Cc1ccc(-n2nnc3c(=O)n(CC(=O)NCC4CCCO4)cnc32)cc1 (configuration not stated) 24.5 µM
N#CCCSc1ncnc2c1oc1ccccc12 19.4 µM
CCc1nnc(NC(=O)CSc2nc(C)nc3c2c(=O)n(C)c(=O)n3C)s1 9.74 µM
COC(=O)c1cc(CN2C(=O)c3ccccc3C2=O)c(O)c([N+](=O)[O-])c1 30.9 µM
CCC(=O)Nc1ccc(NC(=O)CSc2nc3c(c(=O)n(C)c(=O)n3C)n2CC)cc1 38.9 µM
O=C(Cn1cnc2c(nnn2-c2ccc(F)cc2)c1=O)NCC1CCCO1 (configuration not stated) 8.7 µM
CC(C(=O)OCC(=O)N(C)C1(C#N)CCCCC1)N1C(=O)c2ccccc2C1=O (configuration not stated) 13.8 µM
C[C@H](Cc1ccccc1)Nc1ncnc2c1ncn2[C@@H]1O[C@H](CO)[C@@H](O)[C@H]1O 21.9 µM
Cn1c(=O)c2c(ncn2CC(=O)N/N=C/c2cn[nH]c2-c2ccc(F)cc2)n(C)c1=O 21.8 µM
N#Cc1c(N)nc(SCC(=O)C23CC4CC(CC(C4)C2)C3)c(C#N)c1-c1ccc(Cl)cc1 12.3 µM
O=C(Oc1ccccc1)Oc1ccc2c(c1)oc(=O)c1ccccc12 21.8 µM
O=C(Nc1cc(S(=O)(=O)N2CCOCC2)ccc1N1CCOCC1)c1cn2ccccc2n1 30.9 µM
Nc1c(Cl)cc(-c2[nH]c3cc(C(=O)NCCO)ccc3c(=O)c2O)cc1Cl 34.6 µM
CCC1(C)Cc2c(sc3c2c2ncnn2c2nnc(SCC(=O)NCc4ccco4)n32)CO1 (configuration not stated) 13.8 µM
CCN(CC)S(=O)(=O)c1ccc(C)c(NC(=O)Cn2cnc3cc([N+](=O)[O-])ccc3c2=O)c1 34.6 µM
CCOc1ccc(NC(=O)CSc2ccc3nnc(-c4cccnc4)n3n2)cc1 38.9 µM
Cc1noc(NS(=O)(=O)c2ccc(N3Cc4ccccc4C3=O)cc2)c1C 11.9 µM
Cn1c2ccccc2c2nnc(SCC(=O)Nc3cccc(C(=O)O)c3)nc21 21.9 µM
CCOP1(=O)OCC2OC(n3cnc4c(N)ncnc43)C(O)C2O1 (configuration not stated) 12.3 µM
CC(=O)Nc1ccc(NC(=O)CSc2ccc3nnc(-c4cccnc4)n3n2)cc1 13.8 µM
Cc1cc(C)nc(NS(=O)(=O)c2ccc(NC(=O)c3nn(-c4ccccc4)ccc3=O)cc2)n1 15.5 µM
